# Compound activity as filed in PubChem BioAssay.
# aGal spleen mod – inhibits or activates alpha-galactosidase in human spleen homogenate; P06280; human spleen homogenate, 4MU-alpha-Gal fluorescence, 40 min; Potency, µM (series often up to 80 µM), for inactives: top-dose activity change, negative = inhibition, most hits filed as inhibitors; 0.008% of 240,000 active;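 further: potency means the concentration at half of the fitted maximal effect; 0% = enzyme with vehicle and -100% = no enzyme basal signal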
# Target sequence (P06280 32-429 limits assumed): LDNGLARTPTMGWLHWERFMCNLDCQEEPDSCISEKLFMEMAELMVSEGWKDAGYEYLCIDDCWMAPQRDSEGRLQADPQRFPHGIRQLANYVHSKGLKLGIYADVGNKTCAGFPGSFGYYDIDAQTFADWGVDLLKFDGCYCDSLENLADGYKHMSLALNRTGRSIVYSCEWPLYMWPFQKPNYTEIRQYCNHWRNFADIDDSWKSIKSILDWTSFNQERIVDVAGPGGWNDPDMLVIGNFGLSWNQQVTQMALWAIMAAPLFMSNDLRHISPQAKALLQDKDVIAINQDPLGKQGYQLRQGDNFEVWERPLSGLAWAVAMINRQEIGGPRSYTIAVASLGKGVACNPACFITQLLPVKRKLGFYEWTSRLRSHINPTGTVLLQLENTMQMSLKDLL
#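 Human spleen homogenate (1 ug) was the enzyme source, with 4-methylumbelliferyl-alpha-D-galactopyranoside (1 mM final) in pH 5.0 citrate buffer with 0.01% Tween-20. Compounds were titrated; after 40 min at 37C, NaOH/glycine stop, 4-MU fluorescence read; AC50 from Hill fits.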
# GLA inh pH 4.5 – inhibitors of human alpha-galactosidase A at pH 4.5; P06280; purified enzyme, 4-MU-alpha-Gal fluorescence, pH 4.5; activity change, negative = inhibition, % at 105 µM; 230,000 tested, under 10 active; AID 1467;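 further: 0% = full activity with enzyme and -100% = basal without enzyme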
# HPGD block – blocks human HPGD enzyme activity | Potency, µM, for inactives: at the highest dose activity change, negative = inhibition, actives largely listed as inhibitors | 4.3% of 150,000 active | P15428 | AID 894 | purified HPGD, NADH fluorescence kinetic, PGE2 substrate; active means well fitted inhibition curve with a large enough effect, not every such curve was filed as active; inconclusive means small, poorly fitted or top-dose-only effect, or another doubt; inactive means no such curve, though single readings can be large or run the other way; further: potency means the concentration at half of the fitted maximal effect
# Target sequence (P15428 whole entry, looked up): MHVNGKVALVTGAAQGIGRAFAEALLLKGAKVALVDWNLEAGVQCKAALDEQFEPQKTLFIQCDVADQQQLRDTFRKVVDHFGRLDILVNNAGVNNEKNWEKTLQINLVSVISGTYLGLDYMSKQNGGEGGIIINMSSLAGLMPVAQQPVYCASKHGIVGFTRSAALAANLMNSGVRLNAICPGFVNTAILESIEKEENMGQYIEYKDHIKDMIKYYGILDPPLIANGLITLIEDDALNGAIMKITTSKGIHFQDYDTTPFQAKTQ
#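 NADH formation kinetics: reaction with 30 uM PGE2 and 1 mM NAD+ (final), 20 nM enzyme, Tris-HCl pH 8 with Tween 20, after 15 min compound preincubation at room temperature. Fluorescence change, last versus first of five reads.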
# ALDH1A1 inh – blocks purified human ALDH1A1 activity | 7.3% of 220,000 active | Purified ALDH1A1, NADH fluorescence, propionaldehyde substrate | P00352 | Potency, µM (top dose mostly 75.3 µM), for inactives: at the highest dose activity, negative = inhibition, usual class: inhibitors; active means well fitted inhibition curve with a large enough effect, not every such curve was filed as active; inconclusive means small, poorly fitted or top-dose-only effect, or another doubt; inactive means no such curve, though single readings can be large or run the other way;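 further: potency means the concentration at half of the fitted maximal effect; plate controls were no enzyme wells and a reference inhibitor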
# ALOX12 inhib – 12-hLO (ALOX12) enzyme inhibition. P18054. purified 12-hLO, xylenol orange hydroperoxide absorbance. Potency, µM (titrated, usually from 57.1 µM), for inactives: at the top dose activity change, negative = inhibition, most hits filed as inhibitors. 0.12% of 150,000 active. AID 1452; further: potency means the concentration at half of the fitted maximal effect; nearly all actives have a fitted effect of over 55% in size
#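 Hydroperoxide formation by human 12-lipoxygenase from 40 uM arachidonic acid was followed colorimetrically via ferric-xylenol orange complex, using the 573/405 nm absorbance ratio. Enzyme concentration was 150 nM, with 30 min reaction at room temperature.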
# PNC inhibitor – inhibitors of perinucleolar compartment assembly; PC3M PTB-GFP, PNC prevalence imaging, 16 h; stronger effect = lower value; activity change (PNC), negative = inhibition, % at 10 µM; 3.1% of 140,000 active; AID 2417;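 active means readout at or below -70, meaning at least 70% loss of cells showing the perinucleolar compartment, a nuclear body marking cancer cells; inconclusive means readout between -30 and a set limit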;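 further: plate controls were DMSO wells for no effect and camptothecin positive control wells for full effect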
#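 Read-out is percentage of cells bearing a perinucleolar compartment, from automated 20x imaging of fixed, Hoechst-stained PC3M PTB-GFP cells. Cells were seeded 4 h, then exposed 16 h to compound (23 nl of library stock) in duplicate plates.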
# The depositor's hits bear a star; ? = inconclusive; . = no result shown; ! = not active in a repeat; [ ] = dose if it differs, or a comment. Most compounds without a hit are left out; they make up all but 10% or so of the library. Unless noted, the call rests on the fitted dose curve; in most records, active means well fitted curve in the direction sought with a large enough effect; inconclusive means small, poorly fitted or top-dose-only effect, or another doubt; inactive means no such curve, though single readings can be large; an effect the other way counts as inactive or inconclusive. Unless noted, on the % scale 0 is the no-effect control and ±100 the full control effect.
SMILES,aGal spleen mod,GLA inh pH 4.5,HPGD block,ALDH1A1 inh,ALOX12 inhib,PNC inhibitor
COc1ccc(C2C(C(=O)c3ccco3)=C(O)C(=O)N2CCc2ccccc2)cc1OC (stereo not drawn),9.2%,-9.0,-12.1%,-5.0%,-0.2%,-15.3
COc1ccc(C2C(C(=O)c3sc(C)nc3C)=C(O)C(=O)N2CCN(C)C)cc1OC (stereo not drawn),-0.4%,-19.9,-11.1%,?,-0.4%,-122.4*
CCOC(=O)c1c(C)[nH]c(C(=O)COC(=O)CSC)c1C,-2.0%,-10.3,-6.5%,-1.6%,2.7%,-84.7*
Cc1ccc(C(=O)O)cc1NC(=S)NC(=O)c1ccc(-c2ccccc2)cc1,1.5%,-2.8,.,14.1µM*,.,.
C1CCC(n2nnnc2CN2CCN(C3CCCC3)CC2)CC1,-0.3%,-7.1,-10.2%,-5.1%,-6.2%,13.9
CCc1nc(N)c(C#N)c(-c2ccncc2)c1C,2.7%,5.9,-26.6%,3.0%,-1.9%,0.9
C=CCOC(=O)C1=C[C@@H](C2CCCCC2)C[C@@H](OCc2ccc(CO)cc2)O1,-7.4%,0.0,.,1µM*,.,.
COC(=O)C1=C(C)NC(=S)NC1/C=C/c1ccccc1 (stereo not drawn),-8.6%,-7.3,.,1.12µM*,.,.
CNc1nc(Sc2ccccc2)cc(C(F)(F)F)n1,-8.9%,-15.1,35.5µM*,35.5µM*,-4.2%,18.4
COc1cccc(/C=C2\CCc3ccccc3C2=O)c1,6.5%,-10.9,.,9.8%,.,.
CC1(C)CC(=O)C(=Cc2cn(-c3ccccc3)nc2-c2ccc(Cl)cc2)C(=O)C1,?,-7.1,1.12µM*,?,6.1%,19.8
Cc1cccc(N2CSC3=C(C#N)C(c4ccc(C)o4)CC(=O)N3C2)c1 (stereo not drawn),5.9%,-11.8,8.91µM*,8.91µM*,-25.6%,?
CC1O[C@@H](O[C@H]2C(Oc3cc(O)c4c(=O)cc(-c5ccc(O)cc5)oc4c3)OC(CO)C(O)C2O)C(O)C(O)C1O (stereo partly drawn),3.6%,-9.5,-13.0%,2.2%,-4.0%,.
C[C@@H]1/C(=N/O)CC2C[C@@H]1C2(C)C,7.9%,-0.8,-4.6%,11.2µM*,3.0%,.
CSc1ccccc1C(=O)N1CCN(c2ccc(F)cc2)CC1,-6.5%,5.5,-14.5%,4.8%,-0.7%,7.4
CC1=CC(C)(C)NC(=S)N1c1ccccc1C,-7.1%,-1.0,.,-6.5%,.,.
N#CCCn1cc(/C=C2\NC(=S)N(c3ccccc3)C2=O)c(-c2ccc(F)cc2)n1,-1.5%,-8.5,.,25.1µM*,.,.
O=C(CN1CCc2ccccc21)Nc1ccc2c(c1)OCO2,4.3%,1.1,-7.3%,12.6µM*,-6.9%,16.9
CCOC(=O)c1ccc(N2C(=O)C3CC=C(C)CC3C2=O)cc1 (stereo not drawn),4.1%,-5.8,-13.8%,?,-1.5%,-19.1
O=C(NCC1CCCO1)c1sc2ccccc2c1Cl (stereo not drawn),1.0%,7.4,8.91µM*,?,-2.4%,34.3
Cc1cc([N+](=O)[O-])nn1CC(=O)NNC(=S)Nc1ccc([N+](=O)[O-])cc1,5.6%,-5.1,-20.1%,22.4µM*,-11.6%,45.7
O=C(NCc1ccc(N2CCCC2=O)cc1)NC1CCCCC1,9.8%,-3.7,22.4µM*,6.2%,-1.8%,-1.0
CC(C(=O)Nc1ccccc1-c1ccccc1)N1CCN(C(=O)c2ccccc2)CC1 (stereo not drawn),-6.5%,-3.6,.,12.6µM*,.,.
COc1cc(NC(=O)Cn2ccsc2=N)cc(OC)c1,1.4%,2.0,.,?,.,.
COc1ccc(C(=O)C2C(c3ccc(-c4ccccc4[N+](=O)[O-])o3)NC(=O)NC2(O)C(F)(F)F)cc1 (stereo not drawn),-22.2%,5.2,-11.1%,12.6µM*,-3.5%,?
SMILES,aGal spleen mod,GLA inh pH 4.5,HPGD block,ALDH1A1 inh,ALOX12 inhib,PNC inhibitor
CCC1S/C(=N/N=C/c2ccco2)N(Cc2ccc(F)cc2)C1=O (stereo not drawn),-13.1%,-10.7,.,.,.,.
CNc1ccc(Br)cc(C(=O)/C=C/c2cccc(OC)c2OC)c1=O,0.4%,2.1,14.1µM*,15.8µM*,-20.9%,-22.2
COc1ccc(CN2CCN(C(=O)C3CC(=O)N(C4CCCCCC4)C3)CC2)c(OC)c1OC (stereo not drawn),6.9%,1.8,-1.1%,20µM*,-0.2%,25.9
Cc1ccc(/C=C2/C(=O)ON=C2c2ccccc2)o1,0.1%,-5.2,.,-11.6%,.,.
O=C(c1ccc(NC(=S)NCc2ccco2)cc1)N1CCCCC1,1.8%,-2.3,.,22.4µM*,.,.
COc1cccc(N2CCN(C(=S)NCCc3ccccc3)CC2)c1,2.6%,-4.6,-3.0%,-3.9%,-6.0%,-91.6*
C=CCn1c(SCC(=O)NCCOC)nc2scc(-c3ccco3)c2c1=O,18.6%,0.2,-12.6%,7.94µM*,-29.9%,11.2
COc1ccccc1NC(=O)C1=C(C)Nc2ncnn2C1c1cccs1 (stereo not drawn),-16.9%,-0.4,-12.1%,4.9%,-2.1%,?
Cc1csc2c(N3CCN(C(=O)Nc4ccc(OC(F)(F)F)cc4)CC3)ncnc12,1.5%,-28.7,.,-8.9%,.,.
NS(=O)(=O)c1ccc(NC(=S)NCC2CCCO2)cc1 (stereo not drawn),2.0%,2.3,?,28.2µM*,-2.5%,52.7
O=C(Nc1ccccc1F)c1cnccn1,-0.3%,-13.8[21.1 µM],.,7.0%,.,.
Cc1ccc(NC(=O)COC(=O)/C=C/c2ccc(Br)o2)cc1S(=O)(=O)N(C)C,-4.4%,-0.1,.,20µM*,.,.
Brc1cc2[nH]cnc2c2ccccc12,9.0%,-15.3,22.4µM*,14.1µM*,1.7%,5.3
O=C(O)C1C2C=CC(O2)C1C(=O)NCc1ccc2c(c1)OCO2 (stereo not drawn),1.6%,0.7,1.2%,-1.7%,-1.7%,-20.6
COc1cccc(N=Nc2c(=O)[nH]n3c(=O)cc(C)[nH]c23)c1,-3.5%,-9.5,14.1µM*,-11.2%,-12.7%,-7.5
CCOC(=O)c1[nH]c(C)c(C(=O)C(C)C)c1C,6.0%,-8.5,-16.5%,3.4%,-1.0%,?
CCOc1ccc(OCCN2C(=O)NC3(CCCc4ccccc43)C2=O)cc1 (stereo not drawn),6.6%,-16.5,-16.2%,-10.5%,-5.3%,?
CC(C)CC(=O)Nc1c2c(nn1-c1ccc(F)cc1)CSC2,-1.1%,6.7,2.9%,-7.7%,0.5%,52.1
CNC(=O)[C@H](C)/C=C(\c1cccnc1)C(NC(=O)OCc1ccccc1)c1ccc(C(=O)OC)cc1 (stereo partly drawn),4.0%,-0.6,-14.8%,0.7%,1.1%,.
O=S(=O)(c1ccccc1)C(/C=N\O)/C=C/c1ccccc1 (stereo not drawn),-0.2%,0.9,.,11.2µM*,.,.
